The list is not random: actives were taken first. Their share in the collection is about 2.3%.
GSTO1 counter = blocks human GSTO1 in RBBP9 counter-screen. P78417. inhibition, % at 5.96 µM. recombinant GSTO1, activity-based probe fluorescence polarization. AID 1974. hit rate 1.1% among 300,000;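 active = inhibition above the campaign mean inhibition plus 3 SD, cut at about 35% in these data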;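 also: 0% = GSTO1-1 with DMSO and 100% = wells lacking GSTO1-1 enzyme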
Target sequence (P78417 whole entry, looked up): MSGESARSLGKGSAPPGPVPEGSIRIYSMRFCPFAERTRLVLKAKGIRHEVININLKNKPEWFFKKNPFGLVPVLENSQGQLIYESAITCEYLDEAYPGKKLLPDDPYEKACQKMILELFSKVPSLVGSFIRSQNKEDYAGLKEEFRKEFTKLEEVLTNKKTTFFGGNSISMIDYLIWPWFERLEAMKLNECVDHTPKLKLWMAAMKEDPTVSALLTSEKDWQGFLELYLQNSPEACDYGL
pPAFAH FP inh = pPAFAH (human) enzyme inhibition; Q13093; recombinant pPAFAH, FP-rhodamine probe fluorescence polarization; inhibition, % at 3.39 µM; hit rate 1.5% among 330,000;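 active = inhibition above the mean inhibition across the screen plus 3 SD, cut at about 25% in these data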;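 also: inhibitors block binding of the rhodamine activity-based probe so polarization drops; 0% = enzyme with DMSO and 100% = wells lacking pPAFAH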
Fam108B counter = blocks mouse Fam108B hydrolase in RBBP9 counter-screen; inhibition, % at 9.51 µM; hit rate 0.33% among 300,000; recombinant Fam108B, FP-Rh probe fluorescence polarization;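 active = inhibition above the screen mean inhibition plus 3 SD, computed separately per campaign, cut at about 18% in these data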;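 also: inhibitors lower polarization as less probe binds the enzyme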
PAD4 FP inh = PAD4 (human) enzyme inhibition | inhibition, % at 6.36 µM | recombinant PAD4, RCA probe fluorescence polarization | hit rate 0.41% among 330,000 | Q9UM07;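 active = percent inhibition above a cutoff equal to the mean of all tested compounds plus 3 SD, cut at about 15% in these data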;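 also: 0% = PAD4 with RCA probe and DMSO and 100% = probe without PAD4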
PME-1 primary = blocks human protein phosphatase methylesterase 1 | Q9Y570 | recombinant PME-1, FP-Rh probe fluorescence polarization | inhibition, % at 5.9 µM | hit rate 0.53% among 320,000;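 active = inhibition above the campaign mean of all compounds plus 3 SD, cut at about 26% in these data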;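 also: competitive labeling of PME-1 active site by serine hydrolase directed probe; 0% = PME-1 with DMSO and 100% = wells lacking PME-1 enzyme; inhibitors block probe labeling so polarization falls and inhibition rises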
Target sequence (Q9Y570 whole entry, looked up): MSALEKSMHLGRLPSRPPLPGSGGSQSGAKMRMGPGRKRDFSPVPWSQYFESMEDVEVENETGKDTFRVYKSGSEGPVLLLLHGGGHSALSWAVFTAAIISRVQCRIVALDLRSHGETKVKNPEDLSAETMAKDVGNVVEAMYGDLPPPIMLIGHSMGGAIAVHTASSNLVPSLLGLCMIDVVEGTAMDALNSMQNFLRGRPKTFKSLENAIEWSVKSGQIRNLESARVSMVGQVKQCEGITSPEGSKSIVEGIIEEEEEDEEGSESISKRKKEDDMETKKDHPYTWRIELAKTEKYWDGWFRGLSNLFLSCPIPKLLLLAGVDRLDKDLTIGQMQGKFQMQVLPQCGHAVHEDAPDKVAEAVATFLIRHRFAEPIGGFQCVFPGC
Fam108b inh conf = confirmation of mouse Fam108b serine hydrolase inhibitors; shares compounds with Fam108B counter; recombinant Fam108b, FP-Rh probe fluorescence polarization; inhibition, % at 9.51 µM; hit rate 44% among 930;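 active = inhibition above a limit from the primary screen, the mean over all compounds plus 3 SD, cut at about 19% in these data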;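 also: 0% = median of active Fam108b wells and 100% = catalytically dead S170A mutant; inhibitors free the probe so polarization falls as inhibition rises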
Fam108b ABPP HTS = mouse ABHD17B inhibition; hit rate 44% among 260; shares compounds with Fam108B counter; recombinant Fam108b, gel-based ABPP, fluorophosphonate probe; AID 588649; inhibition, % at 20 µM; in the data active = inhibition above about 40%
* = called active by the depositor; . = no result shown; ! = not confirmed by another sample.

SMILES | GSTO1 counter | pPAFAH FP inh | Fam108B counter | PAD4 FP inh | PME-1 primary | Fam108b inh conf | others
COc1ccc(OC)c(CCNC(=O)CN2C(=O)CCSc3ccccc32)c1 | 2 | 2 | 2 | 4 | -5 | .
O=C(NCCc1ccccc1F)N[C@@H](Cc1ccccc1)C(=O)O | 6 | 5 | 2 | 2 | -9 | .
CCOC(=O)C1=C(C)N=c2s/c(=C\c3ccc(O)c([N+](=O)[O-])c3)c(=O)n2C1c1ccccc1OC (stereo unspecified) | 34 | 23 | 28* | 0 | 6 | 45*
Fc1ccc(-c2nc(-c3cccs3)[nH]c2-c2ccc(F)cc2)cc1 | -2 | 3 | 19* | -2 | 15 | 6
COc1ccc2nc(-n3c(O)c(C4=c5ccccc5=NC4=O)[nH]c3=S)sc2c1 | 30 | 21 | 37* | -4 | 54* | 36* | Fam108b ABPP HTS=0
COc1ccc(/C=N/Nc2cc(C)nc3ccc(Br)cc23)cc1 | -7 | 11 | 20* | -3 | 35* | -1
CCOc1cc(/C=C2\N=C(SC)SC2=O)cc([N+](=O)[O-])c1OC(C)=O | 5 | 17 | 22* | 2 | 14 | 7
CCC(=O)Oc1ccc(C/C(=N\O)c2ccc(O)cc2O)o1 | 25 | 20 | 26* | 3 | 36* | 18
CSc1ccc(C2Nc3cccc4cccc(c34)N2)cc1 | 12 | 0 | 19* | -5 | 48* | 6
COc1cc(/C=N/NC(=O)c2cc3ccccc3[nH]2)ccc1O | -9 | 12 | 20* | -1 | 36* | 19*
Nc1nc2ccccc2n1N=Cc1ccc(Br)cc1 | . | . | . | . | . | . | Fam108b ABPP HTS=0
COc1ccc(Nc2nc(-c3ccccc3O)nc3ccccc23)cc1 | -10 | -2 | 25* | -2 | 17 | -20
CCCc1cc(SCC(=O)Nc2c(C)n(C)n(-c3ccccc3)c2=O)n2c(nc3ccccc32)c1C#N | -46 | 7 | 24* | -3 | -8 | 23*
O=C(N=Nc1c(O)n(Cc2ccccc2)c2ccccc12)c1ccc(O)cc1 | 3 | 5 | 0 | -3 | 3 | .
O=[N+]([O-])c1cc(Cl)cc(/C=N/Nc2nc3ccccc3s2)c1O | 14 | 13 | 33* | -4 | 20 | 9
Brc1csc(/C=N/Nc2nc3ccccc3s2)c1 | -19 | 12 | 32* | -3 | 31* | 37*
CC1CCC(NC(=O)C2CC(=O)N(c3ccc4c(c3)OCCO4)C2)CC1 (stereo unspecified) | -5 | 1 | -3 | 5 | -4 | .
Cc1nn(-c2ccccc2)c(Cl)c1C=NNc1ccc(S(=O)(=O)Nc2ccccc2C(=O)O)cc1[N+](=O)[O-] | . | . | . | . | . | . | Fam108b ABPP HTS=0
CCOc1ccc(Cc2nnc(SCC(=O)c3ccc(OC)cc3)o2)cc1 | 25 | 2 | 2 | 0 | 6 | .
Cn1ccc2ccc(C3=CC(=O)C[C@H](c4ccc(F)cc4)C3)cc21 | . | 2 | . | -5 | -8 | .
O=C(Nc1ccc(Cl)cc1)c1cc2c(cc1O)[nH]c1ccccc12 | 21 | 18 | 25* | -2 | -48 | -98
O=C1CN(C(=O)CSc2nc(-c3ccc(Cl)cc3)cs2)c2ccccc2N1 | 7 | 3 | -2 | -4 | 0 | .
C=CCn1c(SCC(=O)c2ccc(Cl)s2)nc2ccccc2c1=O | -4 | -1 | -4 | 2 | 6 | .
CC1CCCCN1S(=O)(=O)c1ccc(C(=O)Nc2ccccc2-c2nc3ccccc3[nH]2)cc1 (stereo unspecified) | -12 | -15 | 32* | -3 | 28* | 72*
C#CCOc1ccccc1CNC1CCN(Cc2ccccc2)CC1 | 0 | -3 | 1 | -2 | 3 | .
SMILES | GSTO1 counter | pPAFAH FP inh | Fam108B counter | PAD4 FP inh | PME-1 primary | Fam108b inh conf | others
Cn1c(=O)c(C#N)c(-c2ccc(F)cc2)c2cc(C(=O)c3cc(Cl)cc(Cl)c3O)cnc21 | 23 | 26* | 22* | 4 | 63* | 22*
Cc1cc(C(=O)N/N=C/c2cc(N=Nc3ccccc3)ccc2O)n[nH]1 | 0 | 14 | 20* | -7 | 7 | 11
N#CC(C(=S)Nc1ccccc1)c1nc2ccccc2[nH]1 (stereo unspecified) | 8 | 8 | 5 | 0 | 11 | .
CC(C)C(=O)Nc1c(-c2ccc(Cl)cc2)c(=O)c2ccccc2n1C | 4 | 4 | -7 | 4 | -2 | .
Cc1[nH]c2ccccc2c1/C=N/Nc1ccccc1[N+](=O)[O-] | 6 | 23 | 22* | 1 | 47* | -8
O=C(Cc1ncc(C(F)(F)F)cc1Cl)NCc1ccco1 | 3 | -2 | -2 | -2 | 0 | .
Cc1ccc(S(=O)(=O)Nc2ccc(C(=O)Nc3ccncc3)cc2)cc1 | -3 | 1 | -6 | -2 | -5 | .
CCOC(=O)/C(=N\Nc1ccc(OC)cc1)c1csc(Nc2ccccc2)n1 | 6 | 2 | 23* | 4 | 11 | 10
Cc1cc(C(=O)CSc2ncccn2)c(C)n1Cc1ccco1 | 5 | 7 | 19* | -2 | -1 | 5
Cc1ccc(C(=O)N2CCNC(=O)C2CC(=O)Nc2ccccc2)cc1 (stereo unspecified) | -2 | -1 | 0 | 1 | 2 | .
O=C(N/N=C/c1c[nH]c2ccccc12)c1ccn(Cc2ccc(Cl)cc2Cl)n1 | 5 | 15 | 21* | -7 | 17 | 0
COC(=O)c1sc(NC(=S)NNC(=O)c2c(Br)c(C)nn2C)c(C(=O)OC)c1C | 5 | 20 | 26* | 3 | 25 | 24*
CCOC(=O)/C(=N\Nc1ccc(Cl)cc1)c1csc(Nc2ccccc2)n1 | 2 | 17 | 21* | 2 | 29* | 27*
CCOc1ccc(C2NC(=O)NC(C)=C2[N+](=O)[O-])cc1OC (stereo unspecified) | -6 | -7 | -8 | -8 | -11 | .
Cc1ccc(C(=O)CC(=O)c2ccccc2)cc1 | 1 | 3 | -6 | -1 | -5 | .
COc1ccc(-c2csc(NC(=O)C3COc4ccccc4O3)n2)cc1OC (stereo unspecified) | -8 | 6 | 6 | -4 | -1 | .
O=C(NC(Nc1nc2ccc([N+](=O)[O-])cc2s1)(C(F)(F)F)C(F)(F)F)c1cccnc1 | 4 | 7 | -3 | 1 | 1 | .
COc1ccc(Nc2ncnc3sc(-c4ccccc4)cc23)cc1OC | 0 | 32* | 54* | 2 | 39* | -12
S=C(NCc1ccc2[nH]c3c(c2c1)CCCC3)Nc1ccccc1 | -5 | 8 | 21* | -1 | 9 | 13
O=C(CSc1nnc(NC(=O)C2CC(=O)N(c3ccccc3)C2)s1)NCc1ccco1 (stereo unspecified) | 3 | 3 | 0 | -9 | 1 | .
Oc1c(Br)cc(/C=N/Nc2nncc3ccccc23)cc1Br | 9 | 5 | 19* | 2 | 5 | 23*
COc1cc(/C=C(\C#N)C(=O)N2CCOCC2)cc(Br)c1O | 6 | 1 | -2 | 1 | -3 | .

From PubChem BioAssay
